# Where “and” joins values, the source holds several entries; their conditions need not be identical. Identical values can stand only once. Results filed as inconclusive are left out. Entries that show only a call come without a potency. A structure can be active in one record and inactive in another. Calls of active or inactive are those of the source. Unless noted, the call rests on the fitted dose curve; in most records, active means well fitted curve in the direction sought with a large enough effect in the repeat runs; inconclusive means weak or mixed curves; inactive means no such curve, though single readings can be large; an effect the other way counts as inactive or inconclusive.
# Assays:
# [1] = qHTS assay to identify small molecule antagonists of the thyroid receptor (TR) signaling pathway - cell viability counter screen (AID 743064); further: nearly all actives have a fitted effect of over 50% in size; further: potency means the concentration at half of the fitted maximal effect
# In short: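 CellTiter-Fluor readout, 30 min at 37 °C/5% CO2, following 23.5 h incubation of GH3.TRE-Luc cells with test compound and 1 nM T3 (final).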
# [2] = qHTS assay to identify small molecule antagonists of the thyroid receptor (TR) signaling pathway (AID 743065); further: nearly all actives have a fitted effect of over 55% in size; further: potency means the concentration at half of the fitted maximal effect
# In short: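 Antagonism measured as loss of luciferase signal in GH3 cells stably carrying a TRE-luciferase reporter, co-treated with compound and T3 (1 nM final) for 23.5 h at 37 C. Viability was read in the same well by CellTiter-Fluor.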
# [3] = tested on: thyroid hormone receptor (rat, GH3 cells); test: qHTS assay to identify small molecule agonists of the thyroid receptor (TR) signaling pathway (AID 743066; calls by dose curve)
# [4] = qHTS assay to identify small molecule antagonists of the estrogen receptor alpha (ER-alpha) signaling pathway - cell viability counter screen (AID 743074; calls by dose curve;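 further: HEK293 cells carrying ER-alpha-UAS-bla reporter stimulated with 17beta-estradiol; nearly all actives have a fitted effect of over 45% in size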; further: potency means the concentration at half of the fitted maximal effect)
# [5] = qHTS assay to identify small molecule antagonists of the estrogen receptor alpha (ER-alpha) signaling pathway using the BG1 cell line - cell viability counter screen (AID 743081);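 further: compound given together with 17beta-estradiol as the ER stimulus; nearly all actives have a fitted effect of over 45% in size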; further: potency means the concentration at half of the fitted maximal effect
# Aromatase (Homo sapiens) = Aromatase (Homo sapiens) (UniProt P11511); test: qHTS assay to identify aromatase inhibitors (AID 743083); further: nearly all actives have a fitted effect of over 55% in size; further: potency means the concentration at half of the fitted maximal effect
# [6] = qHTS assay to identify aromatase inhibitors - cell viability counter screen (AID 743084);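 further: cells stimulated with testosterone during compound exposure; nearly all actives have a fitted effect of over 55% in size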; further: potency means the concentration at half of the fitted maximal effect
# [7] = molecular target: Aryl hydrocarbon receptor (Homo sapiens) (UniProt P35869); test: qHTS assay to identify small molecule that activate the aryl hydrocarbon receptor (AhR) signaling pathway (AID 743085); further: nearly all actives have a fitted effect of over 15% in size; further: potency means the concentration at half of the fitted maximal effect;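 on activation: HG2L7.5c1 human HepG2 liver cells with stably integrated DRE-driven firefly reporter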
# In short: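 Stably transfected human liver carcinoma cells (HG2L7.5c1; 20 DRE-firefly luciferase) were incubated 5 h, dosed, and kept 24 h at 37C. Agonism was scored from increased luciferase luminescence.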
# [8] = molecular target: Peroxisome proliferator-activated receptor gamma (Homo sapiens) (UniProt P37231); test: qHTS assay to identify small molecule agonists of the peroxisome proliferator-activated receptor gamma (PPARg) signaling pathway (AID 743094; active means well fitted activation curve with a large enough effect in the signal ratio in the repeat runs, not every such curve was filed as active; the % refers to the signal ratio)
# In short: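 Stably transfected HEK293H cells (GeneBLAzer PPARg UAS-bla) were incubated with test substances for 17 h at 37C after a 5 h pre-incubation; beta-lactamase activity was then detected by FRET substrate fluorescence.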
# [9] = molecular target: Peroxisome proliferator-activated receptor gamma (Homo sapiens) (UniProt P37231); test: qHTS assay to identify small molecule antagonists of the peroxisome proliferator-activated receptor gamma (PPARg) signaling pathway (AID 743191; calls by dose curve; further: nearly all actives have a fitted effect of over 30% in size; further: potency means the concentration at half of the fitted maximal effect)
# In short: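 Beta-lactamase reporter under UAS control in HEK293H PPARg-bla cells; compound treatment 17 h at 37C. Read-out: fluorescence intensity after 1 h room-temperature incubation with LiveBLAzer B/G FRET substrate.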
# [10] = qHTS assay to identify small molecule antagonists of the peroxisome proliferator-activated receptor gamma (PPARg) signaling pathway - cell viability counter screen (AID 743194); conditions: Potency: co-treated with 50 nM rosiglitazone unless noted; further: nearly all actives have a fitted effect of over 55% in size; further: potency means the concentration at half of the fitted maximal effect
# In short: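 Viability was measured as CellTiter-Glo luminescence in GeneBLAzer PPARg UAS-bla HEK293H cells. These cells had been exposed 17 h at 37 C to compounds together with rosiglitazone at 50 nM final, with the beta-lactamase readout taken in the same wells.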
# [11] = qHTS assay for small molecule agonists of the antioxidant response element (ARE) signaling pathway (AID 743202; active means well fitted activation curve with a large enough effect in the signal ratio in the repeat runs, not every such curve was filed as active; the % refers to the signal ratio; further: potency means the concentration at half of the fitted maximal effect)
# In short: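 Quantitative high-throughput format in HepG2 cells bearing an integrated ARE-beta-lactamase reporter. Compound exposure lasted 16 h at 37 C, and fluorescence was read 2 h after adding LiveBLAzer B/G substrate at room temperature.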
# [12] = qHTS assay for small molecule agonists of the antioxidant response element (ARE) signaling pathway - cell viability counter screen (AID 743203; calls by dose curve; further: nearly all actives have a fitted effect of over 55% in size; further: potency means the concentration at half of the fitted maximal effect)
# In short: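 Cells (ARE-bla HepG2, 2,000/well) receive DMSO-dissolved compounds after a 5 hrs rest. Plates incubate 16 hrs at 37C/5% CO2. CellTiter-Glo luminescence is then recorded after 30 min at room temperature.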
# [13] = qHTS assay for small molecule activators of the heat shock response signaling pathway - cell viability counter screen (AID 743209); further: nearly all actives have a fitted effect of over 50% in size; further: potency means the concentration at half of the fitted maximal effect
# In short: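 Quantitative HTS format, Tox21 10K library. HeLa cells carrying an HSE-driven beta-lactamase reporter were treated 5 h at 37 C, then assessed for viability by CellTiter-Glo luminescence.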
# [14] = qHTS assay for small molecule activators of the heat shock response signaling pathway (AID 743210; active means well fitted activation curve with a large enough effect in the signal ratio in the repeat runs, with a control signal flat, not every such curve was filed as active; the % refers to the signal ratio;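 further: HeLa cells with beta-lactamase reporter driven by heat shock elements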)
# In short: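 HeLa HSE-bla cells, overnight plating; cpd in DMSO 5 h, 37 C; LiveBLAzer B/G FRET substrate 2.5 h RT; fluorescence intensity read.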
# [15] = molecular target: Estrogen receptor (Homo sapiens) (UniProt P03372); test: qHTS assay to identify small molecule agonists of the estrogen receptor alpha (ER-alpha) signaling pathway (AID 743075; calls by dose curve;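 further: HEK293 GripTite cells with ER-alpha and UAS-driven beta-lactamase reporter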)
# [16] = qHTS assay to identify small molecule that activate the aryl hydrocarbon receptor (AhR) signaling pathway - cell viability counter screen (AID 743086); further: nearly all actives have a fitted effect of over 45% in size; further: potency means the concentration at half of the fitted maximal effect
# In short: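 Cytotoxicity counter screen: CellTiter-Fluor signal (30 min, 37 C) in 4000 HepG2 cells/well carrying the DRE-luciferase reporter, following 24 h compound exposure at 37 C.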
# [17] = molecular target: Estrogen receptor (Homo sapiens) (UniProt P03372); test: qHTS assay to identify small molecule antagonists of the estrogen receptor alpha (ER-alpha) signaling pathway (AID 743069; active means well fitted curve in the direction sought with a large enough effect in the signal ratio in the repeat runs, not every such curve was filed as active; the % refers to the signal ratio)
# In short: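 ER-alpha-UAS-bla GripTite HEK293 line; 2% charcoal-stripped FBS overnight; plated, 4 hr 37C/5% CO2; cpd in DMSO + 17beta-estradiol, 18 hr 37C; LiveBLAzer B/G FRET substrate 2 hr RT; fluorescence intensity.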
# [18] = molecular target: Estrogen receptor (Homo sapiens) (UniProt P03372); test: qHTS assay to identify small molecule agonists of the estrogen receptor alpha (ER-alpha) signaling pathway using the BG1 cell line (AID 743079); conditions: BG1Luc4E2 cells, ERE-luciferase agonist, 22 h; activation: at 70.3 µM (top of the series) unless noted; further: nearly all actives have a fitted effect of over 20% in size; further: potency means the concentration at half of the fitted maximal effect
# [19] = qHTS assay to identify small molecule antagonists of the estrogen receptor alpha (ER-alpha) signaling pathway using the BG1 cell line (AID 743080; calls by dose curve;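 further: BG1 cells stimulated with 17beta-estradiol alongside compound; nearly all actives have a fitted effect of over 25% in size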; further: potency means the concentration at half of the fitted maximal effect)
# In short: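 Luminescence from a 4×ERE-luciferase reporter in BG1-Luc-4E2 cells served as read-out. Cells, pre-cultured 5 days in stripped-serum phenol-red-free medium, were exposed to compound with 17beta-estradiol co-stimulation for 21.5 h at 37 C.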
# Sequence of Aromatase (Homo sapiens) (P11511 whole entry, looked up): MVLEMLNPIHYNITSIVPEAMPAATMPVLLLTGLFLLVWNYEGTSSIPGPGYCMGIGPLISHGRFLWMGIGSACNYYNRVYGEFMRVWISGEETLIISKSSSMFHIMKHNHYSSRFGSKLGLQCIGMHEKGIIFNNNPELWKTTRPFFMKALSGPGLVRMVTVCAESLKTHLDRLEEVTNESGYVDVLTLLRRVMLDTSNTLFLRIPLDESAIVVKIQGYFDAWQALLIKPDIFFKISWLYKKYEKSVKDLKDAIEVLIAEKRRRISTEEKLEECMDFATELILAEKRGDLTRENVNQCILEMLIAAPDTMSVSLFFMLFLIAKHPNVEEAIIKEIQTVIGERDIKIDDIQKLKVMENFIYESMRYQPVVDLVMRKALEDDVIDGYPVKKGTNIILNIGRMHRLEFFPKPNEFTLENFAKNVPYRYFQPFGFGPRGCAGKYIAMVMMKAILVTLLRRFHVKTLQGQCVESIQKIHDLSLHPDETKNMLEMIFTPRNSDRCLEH
# Sequence of Aryl hydrocarbon receptor (Homo sapiens) (P35869 whole entry, looked up): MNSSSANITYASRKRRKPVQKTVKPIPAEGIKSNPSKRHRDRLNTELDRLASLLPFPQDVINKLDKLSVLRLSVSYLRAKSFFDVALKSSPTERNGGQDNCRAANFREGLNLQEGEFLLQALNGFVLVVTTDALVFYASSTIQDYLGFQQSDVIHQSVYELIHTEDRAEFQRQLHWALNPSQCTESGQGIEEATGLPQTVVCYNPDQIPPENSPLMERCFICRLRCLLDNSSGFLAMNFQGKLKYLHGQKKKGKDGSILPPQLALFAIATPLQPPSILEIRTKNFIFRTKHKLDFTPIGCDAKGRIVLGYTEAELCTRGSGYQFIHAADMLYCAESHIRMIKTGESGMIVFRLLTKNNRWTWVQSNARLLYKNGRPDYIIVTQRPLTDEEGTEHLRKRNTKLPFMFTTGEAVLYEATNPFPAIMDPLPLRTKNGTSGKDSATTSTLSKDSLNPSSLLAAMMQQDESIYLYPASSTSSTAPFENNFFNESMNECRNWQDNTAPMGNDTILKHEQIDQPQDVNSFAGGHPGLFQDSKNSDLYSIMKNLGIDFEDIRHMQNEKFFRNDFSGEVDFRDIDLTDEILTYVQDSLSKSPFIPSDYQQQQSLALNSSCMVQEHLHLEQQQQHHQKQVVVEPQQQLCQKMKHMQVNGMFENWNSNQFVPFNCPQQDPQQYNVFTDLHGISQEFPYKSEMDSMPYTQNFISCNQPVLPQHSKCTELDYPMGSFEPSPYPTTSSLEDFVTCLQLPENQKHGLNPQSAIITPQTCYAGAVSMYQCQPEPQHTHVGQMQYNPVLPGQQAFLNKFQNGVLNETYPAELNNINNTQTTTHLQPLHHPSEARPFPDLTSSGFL
# Sequence of Peroxisome proliferator-activated receptor gamma (Homo sapiens) (P37231 whole entry, looked up): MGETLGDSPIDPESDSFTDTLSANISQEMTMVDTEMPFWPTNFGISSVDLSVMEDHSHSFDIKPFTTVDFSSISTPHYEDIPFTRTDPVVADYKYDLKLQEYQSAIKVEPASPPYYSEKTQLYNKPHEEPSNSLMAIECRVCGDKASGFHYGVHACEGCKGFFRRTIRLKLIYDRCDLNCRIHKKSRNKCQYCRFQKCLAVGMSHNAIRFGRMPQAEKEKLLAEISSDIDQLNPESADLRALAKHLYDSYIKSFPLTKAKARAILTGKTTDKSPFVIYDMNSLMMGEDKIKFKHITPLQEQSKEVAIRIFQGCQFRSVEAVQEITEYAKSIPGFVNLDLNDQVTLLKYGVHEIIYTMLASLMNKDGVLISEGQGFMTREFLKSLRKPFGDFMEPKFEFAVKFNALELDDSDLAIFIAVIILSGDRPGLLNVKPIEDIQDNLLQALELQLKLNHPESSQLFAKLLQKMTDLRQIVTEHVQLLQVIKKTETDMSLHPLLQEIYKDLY
# Sequence of Estrogen receptor (Homo sapiens) (P03372 whole entry, looked up): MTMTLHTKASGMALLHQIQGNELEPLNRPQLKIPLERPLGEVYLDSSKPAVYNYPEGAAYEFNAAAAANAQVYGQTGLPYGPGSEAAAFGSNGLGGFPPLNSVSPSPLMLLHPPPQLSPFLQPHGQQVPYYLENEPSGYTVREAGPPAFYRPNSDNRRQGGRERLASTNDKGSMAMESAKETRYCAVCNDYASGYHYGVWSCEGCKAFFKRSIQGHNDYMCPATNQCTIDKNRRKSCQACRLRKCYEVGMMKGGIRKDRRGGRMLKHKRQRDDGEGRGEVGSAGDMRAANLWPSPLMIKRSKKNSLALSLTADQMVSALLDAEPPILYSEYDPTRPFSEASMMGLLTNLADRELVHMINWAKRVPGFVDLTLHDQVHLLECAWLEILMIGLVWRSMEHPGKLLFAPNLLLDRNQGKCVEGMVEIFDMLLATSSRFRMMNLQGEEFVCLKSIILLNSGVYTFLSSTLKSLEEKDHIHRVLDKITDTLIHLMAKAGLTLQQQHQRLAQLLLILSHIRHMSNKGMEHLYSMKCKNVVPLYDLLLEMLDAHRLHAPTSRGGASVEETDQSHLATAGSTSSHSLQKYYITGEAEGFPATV
Compound,Potency [1],Potency [2],Potency [3],Potency [4],Potency [5],Potency (Aromatase (Homo sapiens)),Potency [6],Potency [7],Potency [8],Potency [9],Potency [10],Potency [11],Potency [12],Potency [13],Potency [14],Potency [15],Potency [16],Potency [17],Potency [18],Potency [19]
O=C1Nc2ccc(Cl)cc2C(c2ccccc2)=NC1O (configuration not stated),inactive,54.9 µM (active),inactive,inactive,inactive,inactive,inactive,inactive,inactive,44 µM (active),inactive,inactive,inactive,inactive,inactive,,,,,
O=[N+]([O-])c1ccc(Cl)c([N+](=O)[O-])c1,15.6 µM (active) and 6.11 µM (active),4.39 µM (active) and 4.86 µM (active),inactive,49.7 µM (active) and 24.5 µM (active),62.1 µM (active) and 61.1 µM (active),6.21 µM (active) and 8.63 µM (active),6.21 µM (active) and 6.86 µM (active),inactive,,8.85 µM (active) and 8.71 µM (active),11.1 µM (active) and 9.77 µM (active),,12.4 µM (active) and 6.86 µM (active),9.92 µM (active) and 4.9 µM (active),,inactive,24.7 µM (active) and 27.3 µM (active),,,
CCCCCCCCCc1ccc(O)cc1,39 µM (active),30.9 µM (active),inactive,,inactive,49.1 µM (active),55 µM (active),inactive,inactive,,,,,,,inactive,inactive,inactive,6.93 µM (active),inactive
CS(=O)(=O)NC(=O)c1cc(Oc2ccc(C(F)(F)F)cc2Cl)ccc1[N+](=O)[O-],inactive,inactive,inactive,inactive,inactive,inactive,inactive,inactive,inactive,,inactive,,inactive,inactive,inactive,,inactive,,,
O=C1CCCO1,inactive,inactive,inactive,inactive,inactive,inactive,inactive,inactive,inactive,inactive,inactive,inactive,inactive,inactive,inactive,,,,,
Cc1ccc([N+](=O)[O-])cc1,inactive,inactive,inactive,,inactive,inactive,inactive,inactive,inactive,,inactive,inactive,inactive,inactive,inactive,inactive,inactive,inactive,inactive,inactive
Oc1ccc(Cl)cc1Cc1ccccc1,48.6 µM (active) and 36.7 µM (active),54.5 µM (active) and 43.3 µM (active),inactive,inactive and 49 µM (active) and 12.4 µM (active),inactive,27.3 µM (active) and 30.9 µM (active),inactive and 30.6 µM (active) and 49.2 µM (active),inactive,inactive,,,,68.6 µM (active) and 55.1 µM (active),54.9 µM (active) and 45.4 µM (active) and inactive,,,inactive,,,
ClCc1ccccn1,inactive,inactive,inactive,,inactive,inactive,inactive,inactive,inactive,,inactive,inactive,inactive,inactive,inactive,inactive,inactive,inactive,inactive,inactive
S=c1[nH]c2ccccc2[nH]1,inactive,inactive,inactive,inactive,inactive,inactive,inactive,68.6 µM (active),inactive,,inactive,,inactive,inactive,inactive,,inactive,,,
CCOP(=O)(OCC)OCC,inactive,inactive,inactive,inactive,inactive,inactive,inactive,inactive,inactive,inactive,inactive,inactive,inactive,inactive,inactive,,inactive,,,
Oc1ccc(Cl)cc1Cl,inactive,inactive,inactive,,inactive,inactive,inactive,inactive,inactive,inactive,inactive,inactive,inactive,inactive,inactive,inactive,inactive,inactive,inactive,inactive
COc1ccc(CO)cc1,inactive,inactive,inactive,inactive,inactive,inactive,inactive,inactive,,,inactive,inactive,inactive,inactive,inactive,,inactive,,,
CC(C)(O)C(=O)Nc1ccc([N+](=O)[O-])c(C(F)(F)F)c1,inactive,62.4 µM (active),inactive,inactive,,inactive,inactive,inactive,,,inactive,27.9 µM (active) and 22.4 µM (active),inactive,inactive,inactive,inactive,inactive,,,55.6 µM (active)
